# From publication PMC5540273 (PLoS ONE, 2017)
# Key:
# Details in all cases: concentration: 1 μM, replicates: in singlicate; n = 1
# MYLK = tested on: MYLK
# MYO3A = tested on: MYO3A
# MYO3B = tested on: MYO3B
# NDR1 = tested on: T1, NDR1
# T1 construct: gene STK38
# NDR2 = tested on: NDR2
# NEK10 = tested on: NEK10
# NEK11 = tested on: NEK11
# NEK1 = tested on: NEK1
# NEK2 = tested on: NEK2
# NEK3 = tested on: NEK3
# NEK4 = tested on: NEK4
# NEK5 = tested on: NEK5
# NEK6 = tested on: NEK6
# NEK7 = tested on: NEK7
# NEK9 = tested on: NEK9
# NIK = tested on: T2, NIK
# T2 construct: gene MAP3K14
# NIM1 = tested on: T3, NIM1
# T3 construct: gene MGC42105
# NLK = tested on: NLK
# OSR1 = tested on: T4, OSR1
# T4 construct: gene OXSR1
# PAK1 = tested on: PAK1
# 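Note: KINOMEscan kinase panel screen.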
SMILES,%Inh (MYLK) [%],%Inh (MYO3A) [%],%Inh (MYO3B) [%],%Inh (NDR1) [%],%Inh (NDR2) [%],%Inh (NEK10) [%],%Inh (NEK11) [%],%Inh (NEK1) [%],%Inh (NEK2) [%],%Inh (NEK3) [%],%Inh (NEK4) [%],%Inh (NEK5) [%],%Inh (NEK6) [%],%Inh (NEK7) [%],%Inh (NEK9) [%],%Inh (NIK) [%],%Inh (NIM1) [%],%Inh (NLK) [%],%Inh (OSR1) [%],%Inh (PAK1) [%]
Cc1ccc(Oc2ccc(Nc3ncnc4cc[nH]c34)cc2C)cn1,38,9,28,8,0,0,0,0,2,20,3,0,17,10,5,0,58,0,0,37
O=C(NCCNc1ccnc(Nc2ccc(F)cc2)n1)Nc1ccc2c(c1)OCO2 [GSK1379882],23,32,0,10,20,0,7,0,7,16,0,15,0,0,12,22,18,0,0,0
Cl.c1ccc(Cn2cnc3cc(Nc4ncnc5ccccc45)ccc32)cc1 [GW272142],1,10,0,9,4,15,0,0,0,0,0,16,0,0,7,14,0,0,26,0
COc1cc2nccc(Nc3cccc(Oc4ccccc4)c3)c2cc1OC.Cl [GW284543],0,0,36,8,0,0,19,0,0,0,3,0,0,11,27,37,19,24,4,0
CCC(=O)c1c(-c2ccccc2)c2cc(Cl)ccc2c(=O)n1Cc1cc(S(C)(=O)=O)n(CC(N)=O)n1,0,0,0,32,0,0,0,0,0,32,0,0,0,0,0,0,14,0,0,32
O=C(Nc1n[nH]c2nc(-c3ccccc3)c(Cl)cc12)C1CC1 [SB-734909],37,0,12,8,0,0,11,0,0,33,23,11,0,0,2,13,6,11,0,0
O=C(Nc1ccc2c(c1)OCO2)NC1CCN(c2ccnc(NCc3ccc(F)cc3)n2)CC1 [GSK1379859],20,0,0,0,0,3,8,0,3,0,23,17,0,0,11,12,0,11,3,0
CCS(=O)c1ccc(-c2coc3ccc(-c4nnc(C)o4)cc23)cc1 (stereo not drawn),0,0,3,0,0,5,0,0,0,1,0,0,0,0,0,0,11,0,0,0
Nc1ncnc2c1ncn2-c1cccc(F)c1 [SKF-97560],38,0,0,15,17,53,38,0,0,25,21,25,0,0,0,18,48,0,28,5
Fc1cccc(CSc2nnc(-c3ccc4c(c3)CCO4)o2)c1,2,0,0,16,22,0,0,0,1,19,20,6,10,13,12,0,0,0,3,28
CCn1c(-c2nonc2N)nc2ccccc21 [SB-693162/GW549034],48,0,18,37,23,12,25,0,0,0,11,18,17,12,0,24,2,0,24,0
Cc1nn2c(=O)cc(N3CCOCC3)nc2n1Cc1cccc(Cl)c1Cl [GSK2342769],16,0,0,0,0,0,0,0,2,0,9,0,0,0,0,0,12,0,8,9
CCc1nc(-c2cccc(C)c2)c(-c2ccncc2)s1,12,4,15,40,0,3,0,0,0,28,0,0,3,0,0,0,0,81,0,28
Nc1n[nH]c2ncc(-c3ccccc3)cc12 [SB-517081],39,20,0,27,0,24,0,0,27,21,26,9,0,0,7,0,28,13,0,7
Cc1ccccc1COc1cc(-n2cnc3cc(Cl)ccc32)sc1C(N)=O [GW813349],5,0,0,3,1,0,0,0,5,13,0,6,0,4,0,9,5,0,0,0
COc1cc(Nc2nccc(N3CCC(NC(=O)C(C)c4ccc(Cl)cc4)C3)n2)cc(OC)c1OC (stereo not drawn) [GSK1379757],8,20,0,26,0,0,12,8,0,19,0,95.5,0,0,19,0,0,0,0,10
Cc1nnc(-c2ccc3ncn(-c4ccc(S(C)=O)cc4)c3c2)o1 (stereo not drawn),0,2,48,21,0,2,0,5,0,0,0,0,17,2,13,3,0,0,0,8
Cc1cc(Nc2nc(-c3cccc(C)n3)nc3ccccc23)ccn1 [GW872411],0,0,0,31,22,6,0,0,0,14,0,6,0,0,0,16,0,0,0,0
Cc1cccc(-c2nc(Nc3ccc4c(cnn4C)c3)c3ccccc3n2)n1 [GW876731],0,0,0,17,68,0,46,0,14,0,0,49,12,2,5,11,16,25,0,6
CCS(=O)(=O)c1ccc(OC)c(Nc2ncc(-c3ccc(F)cc3)o2)c1.Cl [GW591947],0,6,0,10,0,9,0,0,0,0,0,9,0,0,11,0,5,22,4,0
Nc1ncnc2c1ncn2-c1ccc(Cl)cc1 [AH2635],0,49,0,0,31,27,0,0,0,0,0,12,0,0,0,89,27,0,0,4

SMILES,%Inh (MYLK) [%],%Inh (MYO3A) [%],%Inh (MYO3B) [%],%Inh (NDR1) [%],%Inh (NDR2) [%],%Inh (NEK10) [%],%Inh (NEK11) [%],%Inh (NEK1) [%],%Inh (NEK2) [%],%Inh (NEK3) [%],%Inh (NEK4) [%],%Inh (NEK5) [%],%Inh (NEK6) [%],%Inh (NEK7) [%],%Inh (NEK9) [%],%Inh (NIK) [%],%Inh (NIM1) [%],%Inh (NLK) [%],%Inh (OSR1) [%],%Inh (PAK1) [%]
Cc1nnc(-c2ccc(C)c(-c3ccc(C(=O)O)cc3)c2)o1 [GW608005],5,0,0,9,0,0,5,0,19,0,14,2,0,5,2,26,13,0,2,8
COc1ccc(-c2cc3c(C)nc(N)nc3n([C@H]3CC[C@H](OCCO)CC3)c2=O)cn1,0,0,25,11,0,22,0,0,0,19,0,0,22,0,0,0,21,0,0,0
Cc1nc(N(C)[C@H]2CN(C(=O)CC#N)CC[C@H]2C)c2cc[nH]c2n1,10,0,9,0,13,0,0,0,0,3,4,11,7,0,0,0,0,7,0,0
COc1ccc(Nc2nccc(N3CCC(NS(=O)(=O)c4ccc(NC(C)=O)cc4)C3)n2)cc1 (stereo not drawn) [GSK1379729],15,8,2,10,0,0,1,0,8,7,3,33,11,3,5,17,11,13,20,6
CCC(=O)c1c(-c2ccccc2)c2cc(Cl)ccc2c(=O)n1Cc1cc(C(=O)NC2CC2)n(C)n1,0,4,0,0,0,0,0,10,0,13,16,0,8,0,0,0,1,0,0,20
OCCCNc1nccc(-c2c(-c3cccc(C(F)(F)F)c3)nn3cc(C(F)(F)F)ccc23)n1 [GW630813],10,43,0,9,18,0,5,0,0,0,0,5,0,0,1,0,0,92.7,0,0
Nc1nccc2scc(-c3ccc4c(c3)CCN4C(=O)Cc3ccccc3)c12 [GSK2576924],4,11,5,27,3,9,0,0,4,10,0,14,0,0,18,23,8,0,7,18
O=C(Nc1n[nH]c2nc(-c3ccccc3)c(Br)cc12)C1CC1 [SB-708998],7,0,13,18,0,4,0,0,15,0,3,2,0,0,3,31,9,33,11,10
FC(F)(F)c1ccc(-c2ncn(CCCN3CCOCC3)c2-c2ccncc2)cc1 [SB-217780],4,0,0,3,0,4,0,0,0,9,0,9,0,10,33,0,26,35,5,20
COc1cc(OC)cc(-c2cc3cnc(N)nc3nc2NC(=O)NC(C)(C)C)c1,7,0,0,0,0,0,0,0,3,33,0,0,0,1,0,1,0,0,0,0
CCC(=O)c1c(-c2ccccc2)c2cc(Cl)ccc2c(=O)n1Cc1cc(S(C)(=O)=O)n(CC(F)F)n1,0,0,0,3,0,5,0,0,0,22,0,0,0,0,0,0,0,0,0,0
COc1ccc(CNC(=O)NC2CCN(c3ccnc(Nc4ccc(F)cc4)n3)C2)cc1 (stereo not drawn) [GSK1379706],9,42,0,28,50,25,43,17,16,13,0,35,21,0,0,26,0,37,0,0
COC(=O)c1c(-c2ccccc2)c2cc(Br)ccc2c(=O)n1Cc1ccc(S(C)(=O)=O)cc1,20,26,0,7,19,0,0,0,10,21,17,0,20,3,6,0,15,0,4,24
Cl.NS(=O)(=O)c1cccc(Nc2cc(-c3ccc(F)cc3)n[nH]2)c1 [GW824645],0,0,0,47,5,8,0,0,0,14,0,0,0,0,0,45,3,0,0,4
COC(=O)c1c(-c2ccccc2)c2cc(C)ccc2c(=O)n1Cc1ccccc1,0,0,0,0,0,0,0,0,0,24,0,0,0,0,0,100,0,0,0,24
COc1ccc(-n2cnc3c(N)ncnc32)cc1 [SKF-97236],0,4,0,3,0,40,3,0,0,0,0,0,5,0,17,0,12,0,14,0
CN1C(=O)C(Nc2cc(Cl)c(O)c(Cl)c2)=C(c2ccc(Cl)cc2)C1=O [SB-404321],0,0,8,0,0,0,0,0,0,16,0,7,0,0,0,30,0,0,0,0
CC(C)(C)c1ccc(C(=O)Nc2cn3cc(-c4ccccc4)ccc3n2)cc1,23,0,0,35,0,0,0,0,0,36,0,0,0,0,0,0,19,0,0,0
CCCC(=O)Nc1n[nH]c2ncc(-c3cccc4ccccc34)cc12 [SB-642057],28,0,0,13,3,100,0,0,0,28,0,9,0,0,0,11,28,24,0,4
COc1cc2ncn(-c3cc(OCc4ccncc4)c(C(N)=O)s3)c2cc1OC [GSK336313],44,10,0,0,0,0,0,31,10,0,0,23,0,0,15,0,0,11,31,16
COc1ccc(-c2cc3c(C)nc(N)nc3n([C@H]3CC[C@H](O)CC3)c2=O)cn1,98.8,0,0,0,0,0,0,0,0,16,0,0,0,0,0,2,0,13,0,7
